We go through 26 molecules from PubChem BioAssay (NCATS).

Results filed as inconclusive are left out. Unmarked numbers belong to inactive results. The source made the active and inactive calls. Calls follow the shape of the dose curve; as a rule, active = well fitted cell-killing curve with a large enough effect; inconclusive = small, poorly fitted or top-dose-only effect, or effect the other way; inactive = flat fitted curve, though single readings scatter.
% is scaled to controls: 0 for no effect and ±100 for the full control effect.

The test system of the assay is Tov-21-G. Briefly: Primary qHTS to identify gynecologic anti-cancer compounds using libraries of approved drugs and bioactive compounds (AID 1345084). Also: nearly all actives have a fitted effect of over 55% in size. As to conditions: Gynecologic cancer cell panel viability, ATPlite luminescence, 48 h; series mostly up to 57.5 µM; activity change, negative = cytotoxicity: at the top concentration. An outline of the steps:
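Cells, 1,000 per well, were allowed to settle for 16 h at 37 C before compound addition. Five concentrations were tested for 48 h, and viability was read by ATPlite luminescence after 15 min at room temperature.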
A general note: In qHTS, concentration-response curves come from the screen itself.
As for `C=C1CCC2C(C)(C)C(O)CCC2(C)C1CCC(C)CCOC(=O)CCC(=O)O` (stereo unspecified), the “activity change, negative = cytotoxicity” value was 4.97% [at 25.3 µM].
Same read-out and setting: the figure for `COc1cc(C)c(C(=O)O[C@H]2[C@@H](O)[C@H](n3ccc(=O)[nH]c3=O)O[C@@H]2CO)c(OC)c1` is -0.313% [at 25.3 µM]; for `COC(=O)C1=COC(O[C@@H]2O[C@H](CO)[C@@H](O)[C@H](O)[C@H]2O)/C(=C\COC(=O)c2ccc(OC3OC(CO)C(O)C(O)C3O)c(OC)c2)C1CC(=O)OCCc1ccc(O)cc1` (stereo partly specified) it is 2.92% [at 11.6 µM].
On the same count and under the same terms, the figure for `COc1cc(CC(COC2OC(CO)C(O)C(O)C2O)c2cc(/C=C/CO)cc(OC)c2O)ccc1O` (stereo unspecified) is 0.769% [at 25.3 µM]; for `CC1(C)C[C@H]2C3=CCC4[C@@]5(C)CC[C@H](O[C@H]6O[C@H](C(=O)O)[C@@H](O)[C@H](O)[C@H]6O[C@H]6O[C@H](CO)[C@@H](O)[C@H](O)[C@H]6O[C@@H]6O[C@H](CO)[C@@H](O)[C@H](O)[C@H]6O)[C@](C)(CO)C5CC[C@@]4(C)[C@]3(C)CC[C@@]2(C)[C@H](O[C@@H]2OC[C@H](O)[C@H](OC3O[C@H](CO)[C@@H](O)[C@H](O)[C@H]3O)[C@H]2O)[C@@H]1O` (stereo partly specified) it is 3.65% [at 6.55 µM].
The same measure, in the same setting: with `O=C1N(CC2CCCCN2)CCN1c1ccccc1` (stereo unspecified) the figure was 1.37%; with `CCCOc1ccn2c(C(C)=O)cc(-c3ccccc3S(C)(=O)=O)c2c1`, 13.5%.
As for `COc1cc(/C=C/C(=O)O[C@H]2[C@H](O)[C@@H](CO)O[C@@]2(CO)O[C@H]2O[C@H](COC(=O)c3ccc(O)cc3)[C@@H](O)[C@H](O)[C@H]2O)cc(OC)c1OC`, the “activity change, negative = cytotoxicity” value was -2.1% [at 25.3 µM].
Same read-out and setting: the figure for `OC[C@H]1O[C@@H](n2cnc3c2NC=NC[C@H]3O)C[C@@H]1O` is -0.0244%.
Same read-out and setting: with `CNc1nc(Nc2cnn([C@H]3CCN(C4COC4)C[C@@H]3F)c2Cl)ncc1C(F)(F)F` the figure was -0.892%; with `CCCCS(=O)(=O)Nc1ncnc(OCCOc2ncc(Br)cn2)c1-c1ccc(Br)cc1`, 3.51%.
Still for that read-out and setting: the figure for `CC/C=C/CC1=C(CCCCCCCC(=O)O)CCC1=O` is -2.02%; for `C[C@@H]1O[C@@H](OC[C@H]2O[C@@H](OCCc3ccccc3)[C@H](O)[C@@H](O)[C@@H]2O)[C@H](O)[C@H](O)[C@H]1O` it is -12.4% [at 25.3 µM].
`C=C[C@](C)(CC/C=C(\C)C(=O)O)O[C@@H]1OC[C@H](O)[C@H](O)[C@H]1O`: the “activity change, negative = cytotoxicity” value was 1.69% [at 38.5 µM].
Turning to `FC(F)(F)c1cc(C(F)(F)F)c2ccc3nc(-c4nnco4)cn3c2n1`, the “activity change, negative = cytotoxicity” value is 9.18%.
Still for that read-out and setting: with `C[C@@H]1O[C@@H](OC[C@H]2O[C@@H](OCC3CCC4CC3C4(C)C)[C@H](O)[C@@H](O)[C@@H]2O)[C@H](O)[C@H](O)[C@H]1O` (stereo partly specified) the figure was 11.7% [at 25.3 µM].
Same read-out and setting: the figure for `O=C1[C@H](O[C@@H]2O[C@H](CO)[C@@H](O)[C@H](O)[C@H]2O)Oc2ccccc2N1O` is 0.679% [at 38.5 µM].
Still for that read-out and setting: with `C[C@@H]1O[C@@H](O[C@H]2[C@H](OC(=O)[C@]34CCC(C)(C)C[C@H]3C3=CCC5[C@@]6(C)C[C@H](O)[C@H](O[C@@H]7O[C@H](CO[C@@H]8OC[C@H](O)[C@H](O)[C@H]8O)[C@@H](O)[C@H](O)[C@H]7O)C(C)(C)C6CC[C@@]5(C)[C@]3(C)C[C@H]4O)OC[C@@H](O)[C@@H]2O)[C@H](O)[C@H](O[C@@H]2OC[C@](O)(CO)[C@H]2O)[C@H]1O[C@@H]1OC[C@H](O)[C@H](O[C@@H]2OC[C@@H](O)[C@H](O)[C@H]2O)[C@H]1O` (stereo partly specified) the figure was -3.09% [at 6.55 µM].
As for `COC(=O)C1C(c2ccc(O)cc2)C(C(=O)OC)C1c1ccc(O)cc1` (stereo unspecified), the “activity change, negative = cytotoxicity” value was 8.72% [at 38.5 µM].
In the case of `CCN[C@@H]1C[C@H](N)[C@@H](O[C@H]2OC(CN)=CC[C@H]2N)[C@H](O)[C@H]1O[C@H]1OC[C@](C)(O)[C@H](NC)[C@H]1O`, the Potency entry is “inactive”.
With `CCOC(=O)[C@H]1O[C@@H]1C(=O)N[C@@H](CC(C)C)C(=O)NCCC(C)C`, the “activity change, negative = cytotoxicity” value is -3.08%.
Still for that read-out and setting: with `CC(=O)N1c2ccccc2C2(O)CC3C(=O)NC(CC(C)C)C(=O)N3C12` (stereo unspecified) the figure was 0.341% [at 38.5 µM]; with `CC(C)=CCC/C(C)=C/CC/C(C)=C/CC[C@]1(C)CCc2cc(O)cc(C)c2O1`, 10.7% [at 25.3 µM]; with `O=C(c1ccc(NS(=O)(=O)c2cccc3cccnc23)cc1)N1CCN(CC2CC2)CC1`, 0.226%.
The same measure, in the same setting: the figure for `COc1cc(N2CCC(O)CC2)ccc1Nc1cc(Nc2ccccc2S(=O)(=O)C(C)C)c2cc[nH]c2n1` is -3.84% [at 38.5 µM]; for `C[C@@H]1O[C@@H](O[C@H]2[C@H](OC(=O)[C@]34CCC(C)(C)C[C@H]3C3=CCC5[C@@]6(C)C[C@H](O)[C@H](O[C@@H]7O[C@H](CO)[C@@H](O[C@@H]8O[C@H](CO)[C@@H](O)[C@H](O)[C@H]8O)[C@H](O)[C@H]7O)[C@@](C)(CO)C6[C@H](O)C[C@@]5(C)[C@]3(C)C[C@H]4O)OC[C@H](O)[C@@H]2O)[C@H](O)[C@H](O)[C@H]1O[C@@H]1OC[C@@H](O)[C@H](O[C@@H]2OC[C@](O)(CO)[C@H]2O)[C@H]1O` (stereo partly specified) it is 2.26% [at 6.55 µM].
